Bioassay records from PubChem.
S1P4 antagonist = S1P4 receptor antagonists, primary screen, cell-based; inhibition, % at 4.98 µM; AID 1510, 2009; S1P4-expressing cells, antagonist mode, reporter read-out; 220,000 compounds, 0.26% hits; Sphingosine 1-phosphate receptor 4 (Homo sapiens), O95977; in the data active = inhibition above about 29%;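 also: 0% = wells stimulated with agonist and 100% = vehicle wells without agonist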
Target sequence (O95977 whole entry, looked up): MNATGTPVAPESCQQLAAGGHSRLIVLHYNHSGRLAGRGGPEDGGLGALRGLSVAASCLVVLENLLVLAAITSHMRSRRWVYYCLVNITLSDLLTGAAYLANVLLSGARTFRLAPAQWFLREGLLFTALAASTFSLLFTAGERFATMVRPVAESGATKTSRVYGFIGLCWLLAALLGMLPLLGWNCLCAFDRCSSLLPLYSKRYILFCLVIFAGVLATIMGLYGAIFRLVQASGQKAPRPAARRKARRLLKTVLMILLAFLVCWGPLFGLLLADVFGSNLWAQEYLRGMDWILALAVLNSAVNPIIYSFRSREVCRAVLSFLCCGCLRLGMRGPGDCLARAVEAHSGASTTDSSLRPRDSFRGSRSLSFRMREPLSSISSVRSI
CHOP inhibitor = inhibitors of CHOP promoter induction, primary screen, cell-based, unfolded protein response, luciferase reporter | CHO-K1 CHOP-promoter luciferase, tunicamycin-induced, 15-18 h | inhibition, % at 10 µM | 220,000 compounds, 3.8% hits | AID 2732, 2010;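 active = compounds that reduced the stress-induced luciferase reporter signal by more than about 70% of percent inhibition, limit read from the data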;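 also: 0% = tunicamycin plus vehicle and 100% = wells without tunicamycin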
Hsp70 activator = Hsp70 transcriptional activators, primary screen, cell-based, HeLa, Hsp70 promoter luciferase, luminescence, 10 µM; AID 1203, 2008; 200,000 compounds, 0.04% hits; HeLa Hsp70 promoter luciferase reporter; scaled: vehicle 0, proteasome-inhibitor control 100%; activation, % at 10 µM;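 active = activation above the mean across all tested compounds plus 3 SD, cutoff set per campaign, cut at about 5.5% in these data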;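 also: 100% = MG132 at 30 µM as the positive control and 0% = DMSO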
S1P4 ag = S1P4 receptor agonists, primary screen, cell-based. activation, % at 4.98 µM. S1P4-expressing cell line, agonist reporter assay. AID 1509, 2009. Sphingosine 1-phosphate receptor 4 (Homo sapiens), O95977. 220,000 compounds, 0.35% hits; in the data active = activation above about 11%;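 also: 0% = DMSO vehicle and 100% = reference agonist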
CHOP inh conf = retest of CHOP induction inhibitors, confirmation, cell-based. 2,100 compounds, 45% hits. inhibition, % at 10 µM. shares compounds with CHOP inhibitor. AID 504437, 2011. CHO-CHOP promoter luciferase reporter, tunicamycin-induced, luminescence;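 active = mean of three repeat readings of reporter signal inhibition above a set limit, cut at about 70% in these data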;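 also: 0% = tunicamycin plus vehicle and 100% = wells lacking tunicamycin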
Starred values were filed as active, the others as inactive; · = no result given; ! = not confirmed by another sample. Sampled rows, rich in hits. Any-hit rate of the full collection: about 4.2%.

SMILES | S1P4 antagonist | CHOP inhibitor | Hsp70 activator | S1P4 ag | CHOP inh conf
CNc1ccc(Br)cc(C(=O)/C=C/c2ccc(OC)cc2OC)c1=O | -11.4 | -15.7 | -0.3 | 0.5 | ·
CCOc1cc(/C=C2/C(=O)ON=C2C)ccc1OCc1ccc(F)cc1 | -1.4 | 99.5* | -0.2 | -2.4 | 124.5*
COc1ccccc1C(O)P(=O)(OC1CCCCC1)OC1CCCCC1 (stereo unspecified) | -16.8 | 5.0 | · | -0.5 | ·
CC1C(C#N)=C(N)OC2=C1C(=O)CCC2 (stereo unspecified) | -6.0 | 10.1 | -0.4 | -0.9 | ·
CCOC(=O)C1CCN(C(=O)C23CC4CC(CC(C4)C2)C3)CC1 | -4.3 | -10.6 | -0.1 | 0.1 | ·
Cc1ccc(Nc2nc(NCc3ccco3)c3ccccc3n2)cc1 | -18.1 | 106.0* | -0.1 | 2.1 | 114.7*
O=C(N=c1ccn(-c2nc3ccccc3nc2NS(=O)(=O)c2ccc(Cl)cc2)cc1)c1cccs1 | -2.7 | 98.1* | · | 0.1 | -7.0
CC1=C(C)CS(=O)N(S(=O)(=O)c2ccc(Cl)cc2)C1 (stereo unspecified) | 18.0 | · | -0.3 | 1.6 | 12.2
O=C1c2ccccc2-c2ccc(C(=O)N3CCOCC3)cc21 | -11.2 | 2.7 | -0.2 | -2.2 | ·
O=C(O)COc1ccccc1/C=N/NC(=O)c1cc(-c2ccc(F)cc2)nc2ccccc12 | -17.4 | -16.2 | 0.2 | -0.7 | ·
Cc1ccc(NCc2nnc(SCC(N)=O)o2)c(C)c1 | 0.2 | -3.2 | 1.4 | 1.2 | ·
COCCCNC(=O)CS(=O)(=O)Cc1nc(-c2ccccc2C)oc1C | -13.2 | 15.4 | -0.2 | -0.9 | ·
O=C(CSCc1ccc(Cl)cc1)N/N=C/c1ccco1 | -5.4 | 13.6 | 0.0 | -0.9 | ·
COc1ccc(NC(=O)CSc2nc(N3CCCCC3)nc(N3CCCCC3)n2)cc1 | -8.5 | 43.5 | -0.2 | 0.0 | ·
O=C1CC(C(=O)Nc2ccc(Cl)c(Cl)c2)S/C(=N\N=C\c2ccco2)N1 (stereo unspecified) | -1.6 | 100.1* | · | 1.3 | 23.2
CCc1nc2ccc(C(=O)NCc3ccco3)cc2nc1CC | 1.4 | 34.4 | 0.7 | -1.2 | ·
CC(C)(C)c1ccc(-c2noc(CCC(N)=O)n2)cc1 | -3.8 | 100.5* | -1.0 | -1.3 | 113.0*
CCOC(=O)c1c(-c2ccccc2)oc2ccc(O)c(CN3CCOCC3)c12 | 21.0 | 109.3* | 0.1 | -3.7 | 95.8*
CC1=C(C#N)C(c2cccnc2)C2=C(CC(C)(C)CC2=O)N1 (stereo unspecified) | -12.7 | 1.4 | -0.1 | -0.5 | ·
CCN(CC)CCNc1nc(-n2nc(C)cc2C)nc2sc3c(c12)CC(C)(C)OC3 | 9.6 | -30.9 | · | 0.6 | ·
COC(=O)c1cnn(-c2nc(OC)cc(OC)n2)c1C | -7.5 | 6.3 | -0.1 | -3.1 | ·
CCO/C=C1\SC(=S)N(c2ccc(Cl)cc2)C1=O | -4.9 | 4.8 | · | 1.2 | ·
Cc1ccc(SC(C)C(=O)Nc2ccccc2-c2ccccc2)cc1 (stereo unspecified) | -4.6 | 0.6 | -0.4 | 1.2 | ·
CC(C)Nc1ccc(C(CC(N)=O)NC(=O)Cc2cccc3ccccc23)cc1[N+](=O)[O-] (stereo unspecified) | · | -0.6 | · | · | ·
COc1ccc(Nc2nc(N)c([N+](=O)[O-])c(NCc3ccccc3)n2)cc1 | 4.1 | 15.4 | · | -1.9 | ·
SMILES | S1P4 antagonist | CHOP inhibitor | Hsp70 activator | S1P4 ag | CHOP inh conf
CCOc1ccc(-c2cc(CCCC(=O)NCc3ccc(C)cc3)no2)cc1 | -1.4 | 96.3* | -0.1 | 0.9 | 78.0*
COc1ccc(C(CCNCc2ccc(F)cc2)c2ccc(F)cc2)cc1 (stereo unspecified) | -4.1 | 100.6* | -0.1 | 2.7 | 105.3*
COC(=O)N=Nc1c(O)n(Cc2ccccc2)c2ccccc12 | 1.6 | 7.5 | · | -0.6 | ·
N#Cc1c(-c2cccc(Br)c2)cc(-c2cccnc2)nc1N | -9.1 | 104.0* | -0.2 | 1.6 | 49.4
CC(C)C(=O)Nc1ccc(C(=O)N/N=C/c2cc(Br)cc(Br)c2O)cc1 | -4.9 | 58.9 | -0.3 | 1.1 | ·
COc1ccc(NC(=O)CC2C(=O)N(c3ccc(F)cc3)C(=S)N2NC(=O)c2ccc(Cl)cc2)cc1 (stereo unspecified) | 8.9 | 106.1* | -0.4 | 1.3 | 43.0
O=C(O)c1cc2c(N3CCC(Cc4ccccc4)CC3)ncnc2s1 | -16.1 | -3.3 | 0.1 | 0.6 | ·
Cc1ccc(C(=O)CC(=O)c2cc(Cl)ccc2O)cc1 | -5.5 | 102.5* | 0.2 | -0.7 | 71.6*
CCOC(=O)CCCCC(=O)c1[nH]c(=O)[nH]c1CSc1nnc2c3cc(Br)ccc3n(C)c2n1 | -5.8 | 102.6* | -0.1 | -0.3 | 6.1
CC1CCCCC1n1c(=S)[nH]c2ccccc2c1=O (stereo unspecified) | 18.2 | 103.0* | -0.3 | -0.3 | 11.2
N=c1c2c3c(sc2ncn1Cc1ccco1)CCCCC3 | 0.8 | -0.3 | 0.0 | 0.0 | ·
CC(C)(C)C(=O)NC(NC(=S)Nc1sc2c(c1C#N)CCCC2)C(Cl)(Cl)Cl (stereo unspecified) | -20.4 | 97.1* | -0.5 | 2.4 | 74.4*
COc1ccc(C2=C(CN(C)C)C(c3ccccc3)c3ccccc3O2)cc1 (stereo unspecified) | 0.7 | 104.0*! | 0.1 | -0.6 | 43.3
O=C(/C=C\c1cn(-c2ccccc2)nc1-c1ccccc1)Nc1nccs1 | -11.3 | 108.0* | -0.3 | -0.9 | 104.8*
Clc1ccc2[nH]c(-c3ccccc3)cc2c1 | -8.2 | 103.7* | -0.1 | -0.4 | 70.5*
O=P(CCCCCCCCCP(=O)(c1ccccc1)c1ccccc1)(c1ccccc1)c1ccccc1 | -13.3 | 99.5* | -0.4 | 0.6 | 49.7
Cc1oc2cc(O)ccc2c(=O)c1-c1nncn1-c1ccccc1 | -1.6 | -8.1 | 0.2 | 0.1 | ·
Cc1ccc(C(=O)Nc2ccc(CC(=O)O)cc2)o1 | -7.3 | 33.6 | 0.2 | -0.7 | ·
Oc1ccc(/C=N/Nc2nc(-c3ccc(Cl)cc3)cc(C(F)(F)F)n2)cc1 | -2.5 | 102.3* | -0.5 | 0.9 | 98.1*
CCNC(=O)CN1C(=O)NC2(CCCCCC2)C1=O | -10.1 | 11.8 | -0.2 | -4.0 | ·
COc1cc(-c2nc3ccc4ccccc4c3c3c2CCC3)cc(OC)c1O | -5.4 | 102.5* | -0.1 | 0.4 | 106.3*
CCCN1C(=O)S/C(=C\c2ccc(N3CCOCC3)o2)C1=O | 9.7 | -41.9 | 0.0 | -1.6 | ·
C=C(C)COc1ccc(-c2n[nH]c(C)c2-c2ccc(Br)cc2)c(O)c1 | -11.2 | · | -0.2 | -0.1 | 106.2*
O=[N+]([O-])c1ccc(O)c(/C=N/Nc2ccccc2Cl)c1 | 7.4 | 96.1* | 0.4 | 3.1 | 125.1*
O=C(c1ccc2c3c(cccc13)C(=O)N(O)C2=O)N1CCCCC1 | -5.8 | 97.8* | 0.4 | -0.8 | 109.0*
CCn1ncc(Cl)c1C(=O)Nc1cc(Cl)ccc1Cl | -13.8 | 99.7* | -0.1 | -1.0 | 17.3
